mcGAS MS inh: inhibitors of Mus musculus cyclic GMP-AMP synthase, initial high-throughput assay, cell-free, RapidFire MS; 0.18% of 130,000 active; Q8C6L5; recombinant mouse cGAS, cGAMP by RapidFire MS; inhibition, % at 12.5 µM;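 active = inhibition of cGAS enzyme activity at or above 60%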;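 note: enzyme stimulated by 45 bp dsDNA with ATP and GTP substrates; cGAMP share of summed cGAMP plus half ATP and half GTP signals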
Target sequence (Q8C6L5 whole entry, looked up): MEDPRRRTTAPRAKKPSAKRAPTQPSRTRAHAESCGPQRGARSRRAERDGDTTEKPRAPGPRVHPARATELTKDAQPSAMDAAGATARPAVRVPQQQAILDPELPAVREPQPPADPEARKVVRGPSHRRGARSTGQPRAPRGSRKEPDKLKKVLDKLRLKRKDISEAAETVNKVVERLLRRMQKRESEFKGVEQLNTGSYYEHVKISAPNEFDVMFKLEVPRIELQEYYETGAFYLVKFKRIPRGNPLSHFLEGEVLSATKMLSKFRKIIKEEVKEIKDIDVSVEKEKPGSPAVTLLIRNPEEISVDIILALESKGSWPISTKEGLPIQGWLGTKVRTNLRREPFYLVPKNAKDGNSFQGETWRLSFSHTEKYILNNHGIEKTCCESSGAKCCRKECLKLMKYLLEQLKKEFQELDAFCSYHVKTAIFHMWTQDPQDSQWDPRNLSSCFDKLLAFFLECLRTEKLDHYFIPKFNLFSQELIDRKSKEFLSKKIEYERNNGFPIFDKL
Starred values were filed as active, the others as inactive; ! = not confirmed by another sample. The sample as a whole holds a higher share of hits than the screen did.

SMILES	mcGAS MS inh
O=S(=O)(O)c1cc(N=C=S)ccc1/C=C/c1ccc(N=C=S)cc1S(=O)(=O)O	98*
CN(CC1Cc2ccccc2O1)C(=O)CCc1nnc(Cc2c[nH]c3ccccc23)o1 (centres undefined)	2
N#Cc1ccc(/C=C2\CS(=O)(=O)c3c(F)cccc3C2=O)cc1	63*
CCCCC(C)n1[nH]c(=O)cc1N (centres undefined)	63*
CCn1cc(C(=O)O)c(=O)c2cnc(N3CCCC3)nc21	78*
O=C1C=C(O)c2ccccc2C1=O	12
Cc1cccnc1CN1CCN(Cc2cc(C(C)(C)C)n[nH]2)CC1	-14
NC(=S)NC1=CN(c2ccccc2)N=C(c2ccc([N+](=O)[O-])cc2)N=C1	46
Cc1occc1C(=O)N1CCN(C(=O)NC(C)c2cccc(F)c2)CC1 (centres undefined)	-15
Nc1ccc(O)c(C(=O)O)c1	-4
COc1cccc(CSc2nnc(-c3ccccc3OC)n2C)c1	-8
Clc1c(-c2nnco2)sc2ccccc12	-3
CCCCCCCCCCCCCCCC[N+](C)(C)C	98*!
Cc1cc(C)n(CC(C)NCc2c(C)noc2C)n1 (centres undefined)	-34
CC(C(=O)Nc1ccccc1)N(C)Cc1ccc(Cl)cc1 (centres undefined)	-7
Cc1nc(CCN)cc(N2CC3C[C@@H]4CC2C[C@H](C3)C4)n1	9
O=C(Nc1ncc([N+](=O)[O-])s1)c1ccc(=O)n(Cc2ccc(F)cc2)c1	9
N#CC(NC(=O)c1[nH]ncc1Br)c1cccc(Cl)c1 (centres undefined)	-17
COc1ccc(C2=C(C)N([O-])C(C)(C)[N+]2=O)cc1	-7
COc1ccccc1CCC(=O)N1CCC(CCC(=O)Nc2ccccc2)CC1	1
Cc1nn(C)cc1S(=O)(=O)NCCN(C)C	-8
CC(C)CCn1c(N2CCCC(C)C2)nc2c1c(=O)[nH]c(=O)n2C (centres undefined)	-1
CC1=C(c2ccc(F)cc2)[N+](=O)C(C)(C)N1[O-]	-9
CC(=O)OC[C@H]1O[C@@H](Oc2cc(OC(C)=O)c3c(=O)cc(-c4ccc(OC(C)=O)cc4)oc3c2)[C@H](OC(C)=O)[C@@H](OC(C)=O)[C@@H]1OC(C)=O	-4
COc1c(Cl)ccc(Cl)c1C(=O)O	98*
SMILES	mcGAS MS inh
CCOC(=O)CCC(=O)O[C@H]1[C@H](O[C@@H]2[C@@H](C)[C@H](O[C@H]3C[C@@](C)(OC)[C@@H](O)[C@H](C)O3)[C@@H](C)C(=O)O[C@H](CC)[C@@](C)(O)[C@H](O)[C@@H](C)C(=O)[C@H](C)C[C@@]2(C)O)O[C@H](C)C[C@@H]1N(C)C	-7
CN1CCN(C2=NC(C(=O)Nc3ccccc3)CC(=O)N2)CC1 (centres undefined)	70*
Cc1cc(C)n2c(CNS(=O)(=O)c3c(C)cc(C(C)(C)C)cc3C)nnc2n1	-12
COc1ccc(C)cc1NC(=O)CCc1cccs1	3
CC(C)C(=O)Nc1cc(C2CC2)nn1C1CCS(=O)(=O)C1 (centres undefined)	82*
CC(CCn1cccn1)N1CCc2onc(-c3ccc4c(c3)OCO4)c2C1 (centres undefined)	3
O=C(O)C12CCCC(Br)(CCC1)C2	2
CC1C(C)S(=O)CCN1C(=O)NCc1csc(C(C)(C)C)n1 (centres undefined)	-1
O=C(NCc1ccc2c(c1)OCCCO2)c1c(F)cccc1Cl	-11
Cc1cc(CNC(=O)CCCn2nnnc2CN2CCc3ccccc3C2)on1	-1
O=C(C[n+]1ccc(NC(=O)c2ccccc2)c2ccccc21)c1ccccc1	64*
O=C(Nc1nnc(C2CC2)s1)c1cn(-c2ccc(Br)cc2)nn1	6
COc1cccc(NC2=CC(=O)N(CCO)C2=O)c1	-9
O=c1[nH]n2c(=O)c3ccccc3nc2c2ccccc12	90*
O=C(c1n[nH]c(C2CC2)c1Cl)N1CCN(S(=O)(=O)c2ccccc2)CC1	-37
CN(CCOc1ccccc1)C(=O)c1cc2ccccc2oc1=O	-7
O=C(CC(c1ccccc1)c1ccc2c(c1)OCO2)NCCN1CCOC1=O (centres undefined)	-5
FC(F)Oc1ccc(Br)cc1C=C1CCC=C1N1CCOCC1	-8
S=c1[nH]nc(-c2ccccc2Cl)o1	-5
N#CCCCCS(=O)(=O)Nc1ccc(N2CCCC2)c(F)c1	63*
CCn1c(C2CCCNC2)nn(Cc2cc(OC)ccn2)c1=O (centres undefined)	61*!
O=S(=O)(O)CC(S)CS (centres undefined)	87*
Cc1cc(Cl)ccc1N=Cc1nc(-c2ccccc2F)oc1O	-3
COC(=O)C1C(=O)CSC1=Nc1ccccc1OC (centres undefined)	-3
O=C(O)c1sc(Br)c(I)c1I	78*
SMILES	mcGAS MS inh
COc1cccc(-c2ccc3c(c2)N(Cc2ccc4c(c2)OCO4)C(=O)C(C)S3)c1 (centres undefined)	-12
CCOC(=O)CN1C(=O)CSC1=CC#N	82*
CC[C@H](/C=C/C(C)C1CCC2C3CCC4=CC(=O)CC[C@]4(C)C3CC[C@]12C)C(C)C (some centres undefined)	-10
CCCN(CCC)c1nc2ccccc2c2nc(C)nn12	-5
Cc1nc2ccc(NCC(=O)N3C(C)CCCC3C)cc2s1 (centres undefined)	-7
CCOc1ccc2nc(NC(=O)CC)sc2c1	-5
O=C(c1ccc2c(c1)OCO2)N1CCCC(OCc2cc(F)ccc2F)C1 (centres undefined)	-3
O=C(O)C1CSC(c2cc(Br)ccc2O)N1 (centres undefined)	-2
CSc1ccc(-c2nc(CN3C[C@H](O)[C@@H](N4CCOCC4)C3)c(C)o2)cc1	-1
COc1ccc(CCC(=O)N2CCN(Cc3nnc(C4CC4)o3)CC2)cc1	94*
CC(C)C(C)NC(=O)c1ccc2c(c1)S(=O)(=O)Nc1ncnn1-2 (centres undefined)	2
Cc1ccccc1CN1C(=O)CON=C1c1ccc(N(C)C)cc1	3
COc1coc(C(=O)Nc2nc(C)cs2)cc1=O	-8
Cn1c(=NNS(=O)(=O)c2ccc(Cl)s2)sc2ccccc21	-1
CC(C)C(NS(=O)(=O)c1ccccc1)C(=O)N1CCN(c2ccccc2Cl)CC1 (centres undefined)	-10
CCOc1ccc(S(=O)(=O)N2CCN(C(C)=O)CC2)cc1OCC	-5
COc1ccc(CCNC(=O)c2cc3ccccc3oc2=O)cc1OC	-3
O=C(Nc1nc(C2CC2)cs1)c1cc2ccccc2cc1O	7
COc1ccccc1N1CC(c2nc3ccccc3n2Cc2ccc(F)cc2)CC1=O (centres undefined)	-2
Fc1ccc(CN(Cc2nccs2)C2CC2)c(F)c1	-4
O=C(NC1(c2ccc(F)cc2)CCCC1)c1cccs1	-2
N#Cc1c(N)oc2c3c(c(O)cc12)C(=O)c1ccccc1C3=O	68*
COc1c(Cl)cc(C(=O)NCCn2cccc2)cc1Cl	-3
O=C(O)C1CSC(c2cc(Br)c(O)c(Br)c2)N1 (centres undefined)	87*
CCCCS/C=C1\CCCC(C)(C)C1(O)CSc1nccn1C (centres undefined)	-13
SMILES	mcGAS MS inh
O=c1c(O[C@@H]2O[C@H](CO)[C@@H](O)[C@H](O)[C@H]2O)c(-c2ccc(O)c(O)c2)oc2cc(O)cc(O)c12	11
Cc1ccc[n+](CC(=O)c2ccc(-c3ccccc3)cc2)c1C	-7
O=C(C=Cc1ccco1)Nc1sc2c(c1C(=O)O)CCCC2	-1
COc1ccc(Cl)cc1CN1C(=O)C(C)Oc2ccc(F)cc21 (centres undefined)	12
O=C(COc1ccc(Cl)cc1Cl)NCc1nnc(SCC(=O)N2CCc3ccccc32)n1-c1ccc(F)cc1	-7
CC(C)Oc1ccccc1C=C1C(=O)OC(c2ccccc2)OC1=O (centres undefined)	-9
CCCC1(CNC(=O)c2c(C)oc3ncn(C)c(=O)c23)CCC1	-9
NC(=S)N=Nc1ccc(NN=C(N)N)cc1	79*
C=CCn1ncc(CO)c1C	-14
Clc1ccc(Nc2c(-c3ccsc3)nc3ncccn23)cc1	-2
CC(C)c1cc(-c2nn3c(C(C)(C)C)nnc3s2)n[nH]1	75*
